According to PubChem BioAssay (EPA / NIEHS):
Activity calls are given as the source filed them. The calls were made as follows: active = hit-call score of the fitted dose curve at least 0.9, where 1 is the maximum; inactive = score below 0.9.

Experiments:
[1] = read-out: Tissue plasminogen activator (tPA), PLAT (gene 5327); experiment: BSK_BE3C_tPA: BioMAP Diversity Plus: BE3C Assay for Tissue plasminogen activator (tPA) Biomarker Activity (AID 2283041); conditions: primary human bronchial epithelial cells; actives raise or lower the signal
Procedure, shortened: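 Primary human bronchial epithelial cells in the BE3C system, exposed to compound for 24 h. tPA was quantified by ELISA; DMSO served as baseline, with gain or loss of signal fitted. Cytotoxicity checked in parallel cultures by SRB total-protein staining.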

[2] = read-out: Interleukin-8 (IL8), CXCL8 (gene 3576); experiment: BSK_CASM3C_IL8: BioMAP Diversity Plus: CASM3C Assay for Interleukin-8 (IL8) Biomarker Activity (AID 2283042); conditions: primary human coronary artery smooth muscle cells; actives raise or lower the signal;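 also: IL-8 protein level quantified by ELISA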
[3] = read-out: Human Leukocyte Antigen - DR isotype (HLADR), HLA-DRA (gene 3122); experiment: BSK_CASM3C_HLADR: BioMAP Diversity Plus: CASM3C Assay for Human Leukocyte Antigen - DR isotype (HLADR) Biomarker Activity (AID 2283043); conditions: primary human coronary artery smooth muscle cells; actives raise or lower the signal;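 also: cell-surface HLA-DR protein level quantified by ELISA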
[4] = read-out: Macrophage colony-stimulating factor (MCSF), CSF1 (gene 1435); experiment: BSK_CASM3C_MCSF: BioMAP Diversity Plus: CASM3C Assay for Macrophage colony-stimulating factor (MCSF) Biomarker Activity (AID 2283044); conditions: primary human coronary artery smooth muscle cells; actives raise or lower the signal;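 also: M-CSF protein amount quantified by ELISA after 24 h exposure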
[5] = read-out: Low-density lipoprotein receptor (LDLR), LDLR (gene 3949); experiment: BSK_CASM3C_LDLR: BioMAP Diversity Plus: CASM3C Assay for Low-density lipoprotein receptor (LDLR) Biomarker Activity (AID 2283045); conditions: primary human coronary artery smooth muscle cells; actives raise or lower the signal;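 also: LDLR protein level on the cell surface quantified by ELISA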
[6] = read-out: Monocyte Chemoattractant Protein-1 (MCP1), CCL2 (gene 6347); experiment: BSK_CASM3C_MCP1: BioMAP Diversity Plus: CASM3C Assay for Monocyte Chemoattractant Protein-1 (MCP1) Biomarker Activity (AID 2283046); conditions: primary human coronary artery smooth muscle cells; actives raise or lower the signal;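 also: MCP-1 level quantified by ELISA 24 h after dosing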
[7] = BSK_CASM3C_Proliferation: Cell Proliferation Assessment in the BioMAP Diversity Plus: CASM3C Assay (AID 2283047); conditions: primary human coronary artery smooth muscle cells;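 also: sulforhodamine B total protein stain as relative cell number at 560 nm; sub-confluent cells exposed 48 h before staining; fitted both ways against DMSO so gain or loss of cell number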
[8] = read-out: Monokine induced gamma interferon (MIG), CXCL9 (gene 4283); experiment: BSK_CASM3C_MIG: BioMAP Diversity Plus: CASM3C Assay for Monokine induced gamma interferon (MIG) Biomarker Activity (AID 2283048); conditions: primary human coronary artery smooth muscle cells; actives raise or lower the signal;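 also: MIG protein level measured by ELISA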
[9] = read-out: serum amyloid A (SAA), SAA1 (gene 6288); experiment: BSK_CASM3C_SAA: BioMAP Diversity Plus: CASM3C Assay for serum amyloid A (SAA) Biomarker Activity (AID 2283049); conditions: primary human coronary artery smooth muscle cells; actives raise or lower the signal;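 also: SAA protein level quantified by ELISA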
[10] = BSK_CASM3C_SRB: Viability Assessment in the BioMAP Diversity Plus: CASM3C Assay (AID 2283050); conditions: primary human coronary artery smooth muscle cells
[11] = read-out: Thrombomodulin, THBD (gene 7056); experiment: BSK_CASM3C_Thrombomodulin: BioMAP Diversity Plus: CASM3C Assay for Thrombomodulin Biomarker Activity (AID 2283051); conditions: primary human coronary artery smooth muscle cells; actives raise or lower the signal;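 also: thrombomodulin protein level measured by ELISA 24 h after dosing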
[12] = read-out: Tissue Factor, F3 (gene 2152); experiment: BSK_CASM3C_TissueFactor: BioMAP Diversity Plus: CASM3C Assay for Tissue Factor Biomarker Activity (AID 2283052); conditions: primary human coronary artery smooth muscle cells; actives raise or lower the signal;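 also: cell surface tissue factor protein level read by ELISA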
[13] = read-out: Interferon-gamma inducible Protein 10 (IP10), CXCL10 (gene 3627); experiment: BSK_hDFCGF_IP10: BioMAP Diversity Plus: hDFCGF Assay for Interferon-gamma inducible Protein 10 (IP10) Biomarker Activity (AID 2283053); conditions: primary human foreskin fibroblasts; actives raise or lower the signal
Procedure, shortened: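 Primary human foreskin fibroblasts exposed to chemicals for 24 h. IP-10 measured by ELISA; changes fitted bidirectionally against DMSO baseline.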

[14] = read-out: Urokinase-type plasminogen activator receptor (uPAR), PLAUR (gene 5329); experiment: BSK_CASM3C_uPAR: BioMAP Diversity Plus: CASM3C Assay for Urokinase-type plasminogen activator receptor (uPAR) Biomarker Activity (AID 2283054); conditions: primary human coronary artery smooth muscle cells; actives raise or lower the signal;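 also: cell-surface uPAR protein level quantified by ELISA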
[15] = read-out: Vascular cell adhesion molecule 1 (VCAM1), VCAM1 (gene 7412); experiment: BSK_CASM3C_VCAM1: BioMAP Diversity Plus: CASM3C Assay for Vascular cell adhesion molecule 1 (VCAM1) Biomarker Activity (AID 2283055); conditions: primary human coronary artery smooth muscle cells; actives raise or lower the signal;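 also: VCAM-1 protein level quantified by ELISA on the cells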
[16] = read-out: Collagen III, COL3A1 (gene 1281); experiment: BSK_hDFCGF_CollagenIII: BioMAP Diversity Plus: hDFCGF Assay for Collagen III Biomarker Activity (AID 2283056); conditions: primary human foreskin fibroblasts; actives raise or lower the signal
Procedure, shortened: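 Response relative to DMSO, fitted in both directions, reflects ELISA-measured collagen III in human primary skin fibroblasts 24 h after compound addition.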

[17] = read-out: Epidermal growth factor receptor (EGFR), EGFR (gene 1956); experiment: BSK_hDFCGF_EGFR: BioMAP Diversity Plus: hDFCGF Assay for Epidermal growth factor receptor (EGFR) Biomarker Activity (AID 2283057); conditions: primary human foreskin fibroblasts; actives raise or lower the signal
Procedure, shortened: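 Primary human foreskin fibroblasts (hDFCGF system), sampled 24 h after dosing; EGFR quantified by ELISA. Bidirectional fit relative to DMSO baseline; SRB total-protein staining in parallel cultures for cytotoxicity.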

[18] = read-out: Interleukin-8 (IL8), CXCL8 (gene 3576); experiment: BSK_hDFCGF_IL8: BioMAP Diversity Plus: hDFCGF Assay for Interleukin-8 (IL8) Biomarker Activity (AID 2283058); conditions: primary human foreskin fibroblasts; actives raise or lower the signal
Procedure, shortened: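 Fibroblast monolayers (human foreskin, hDFCGF) received test chemical for 24 h before ELISA detection of IL-8; either increases or decreases relative to DMSO count as activity.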

[19] = BSK_hDFCGF_Proliferation: Cell Proliferation Assessment in the BioMAP Diversity Plus: hDFCGF Assay (AID 2283059); conditions: primary human foreskin fibroblasts;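 also: curves fitted for both rise and fall of signal versus DMSO baseline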
Procedure, shortened: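 Total protein read at 560 nm after 0.1% SRB staining of TCA-fixed human skin fibroblasts, […]. Activity is fitted in both directions relative to DMSO as baseline.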

[20] = read-out: Macrophage colony-stimulating factor (MCSF), CSF1 (gene 1435); experiment: BSK_hDFCGF_MCSF: BioMAP Diversity Plus: hDFCGF Assay for Macrophage colony-stimulating factor (MCSF) Biomarker Activity (AID 2283060); conditions: primary human foreskin fibroblasts; actives raise or lower the signal
Procedure, shortened: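 fibroblasts (human foreskin, primary), 24 h post-dose; M-CSF by ELISA; bidirectional fit, DMSO = baseline.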

Measured: AC50

O=CCCCC=O
active: [3] 30.2 µM | [7] 23.5 µM | [11] 31.9 µM | [13] 34.9 µM | [15] 22.4 µM | [16] 33.6 µM | [18] 36.9 µM | [19] 25.3 µM | [20] 30.6 µM
inactive: all other assays above

c1ccc2ccccc2c1
inactive: all assays above

CCN(Cc1cccnc1)C(=O)c1cccc(Cl)c1[C@]1(C)C(=O)N(Cc2ccc(OC)cc2OC)c2ccc(Cl)cc21
active: [3] 29.8 µM | [5] 1.39 µM | [7] 12.6 µM | [13] 7.05 µM | [15] 5.43 µM | [17] 5.95 µM | [19] 5.1 µM | [20] 5.49 µM
inactive: all other assays above

CN(C[C@@H](CC[N+]12CCC(C3CCCCC3)(CC1)CC2)c1ccc(Cl)c(Cl)c1)C(=O)c1cc(C(F)(F)F)cc(C(F)(F)F)c1
active: [1] 11.9 µM | [2] 24.7 µM | [3] 12.7 µM | [4] 14.9 µM | [5] 14.3 µM | [6] 15.6 µM | [7] 9.26 µM | [8] 31.1 µM | [9] 18 µM | [10] 14.7 µM | [12] 20 µM | [13] 6.46 µM | [14] 13 µM | [15] 14.3 µM | [16] 7.21 µM | [17] 5.37 µM | [18] 9.76 µM | [19] 5.55 µM | [20] 7.28 µM
inactive: [11]

CN(C)C(=O)C1(N2CCCCC2)CCN(CC[C@@]2(c3ccc(Cl)c(Cl)c3)CN(C(=O)c3ccccc3)CCO2)CC1
active: [1] 17.3 µM | [2] 32.4 µM | [3] 18.1 µM | [4] 31.3 µM | [5] 4.45 µM | [6] 28.6 µM | [7] 15.7 µM | [8] 29.9 µM | [9] 33.3 µM | [10] 27.2 µM | [11] 34.7 µM | [12] 31 µM | [13] 27.2 µM | [14] 24.4 µM | [15] 30 µM | [16] 25.4 µM | [17] 9.57 µM | [18] 33.7 µM | [19] 5.15 µM | [20] 20.8 µM

CCCCOC(=O)c1ccc(O)cc1
active: [19] 20 µM
inactive: all other assays above

O=c1[nH]sc2ccccc12
active: [1] 11 µM | [2] 14.6 µM | [3] 5.36 µM | [4] 14.9 µM | [5] 12.7 µM | [6] 13.1 µM | [7] 1.89 µM | [8] 10.7 µM | [9] 20.4 µM | [10] 17.3 µM | [11] 4.73 µM | [12] 28 µM | [13] 4.08 µM | [14] 11.3 µM | [15] 10.7 µM | [16] 20 µM | [18] 20 µM | [19] 0.281 µM | [20] 3.22 µM
inactive: [17]

O=C1c2ccccc2C(=O)N1CCc1noc(-c2ccc(CN3CCCCCC3)s2)n1
active: [5] 27.1 µM
inactive: all other assays above

Cc1ccc2oc(CN(Cc3ccccc3)C(=O)Nc3c(F)cc(F)cc3F)c(-c3ccc(Cl)cc3)c2c1
active: [13] 5.68 µM
inactive: all other assays above

COc1cc(C(=O)NC2CCN(C)CC2)ccc1Nc1ncc2c(n1)N(C1CCCC1)CC(F)(F)C(=O)N2C
inactive: [11] | [17]
active: [1] 10.6 µM | [2] 19.2 µM | [3] 9.13 µM | [4] 18.6 µM | [5] 6.15 µM | [6] 25.1 µM | [7] 1.67 µM | [8] 20.8 µM | [9] 31.9 µM | [10] 27.5 µM | [12] 14.2 µM | [13] 11.9 µM | [14] 24.2 µM | [15] 14.1 µM | [16] 19 µM | [18] 23.8 µM | [19] 4.95 µM | [20] 14.9 µM

O=C(Nc1ccc(Cl)cc1)Nc1ccc(Cl)c(Cl)c1
active: [1] 1.73 µM | [3] 2.81 µM | [4] 12.3 µM | [5] 7.14 µM | [7] 5 µM | [9] 12.6 µM | [10] 10.6 µM | [12] 9.41 µM | [13] 0.148 µM | [14] 9.76 µM | [16] 0.148 µM | [17] 1 µM | [19] 0.477 µM | [20] 0.284 µM
inactive: [2] | [6] | [8] | [11] | [15] | [18]
